Reference: PubChem BioAssay (NCATS)
Records with an inconclusive call do not appear. Entries that show only a call come without a potency. A number with no mark means an inactive call. Calls of active or inactive are those of the source. Calls come from the whole dose curve; as a rule, active = well fitted cell-killing curve with a large enough effect; inconclusive = small, poorly fitted or top-dose-only effect, or effect the other way; inactive = flat fitted curve, though single readings scatter.

System: Tov-21-G
Assay: Primary qHTS to identify gynecologic anti-cancer compounds using libraries of approved drugs and bioactive compounds (AID 1345084); note: nearly all actives have a fitted effect of over 55% in size
Settings: Gynecologic cancer cell panel viability, ATPlite luminescence, 48 h; series mostly up to 57.5 µM
Method in brief: (§1)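 In this quantitative HTS, cell killing is estimated from loss of ATP-dependent luciferase light. Cells see five compound concentrations over a 48 h exposure.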
Potency is the fitted concentration of half-maximal effect.

| Structure (SMILES) | Potency | activity change, negative = cytotoxicity |
| --- | --- | --- |
| CC1(C)CCCC2(C)C1CC=C1C(=O)OC(O)C12O (configuration not stated) | inactive |  |
| CCOc1ccc(S(=O)(=O)n2c(C)nc3ccccc32)cc1 | inactive |  |
| CC(C)[C@H]1CC[C@@]2(O)COC(=O)[C@H]2[C@@H]1/C=C(\CO)C(=O)O | inactive |  |
| CC(O)CO[C@@H]1O[C@H](CO)[C@@H](O)[C@H](O)[C@H]1O (some centres not stated) | inactive |  |
| CC1(C=O)CC[C@]2(C(=O)O[C@@H]3O[C@H](CO)[C@@H](O)[C@H](O)[C@H]3O)CC[C@]3(C)C(=CCC4[C@@]5(C)C[C@H](O)[C@H](O[C@@H]6OC[C@@H](O)[C@H](O)[C@H]6O)[C@@](C)(CO)C5CC[C@]43C)C2C1 (some centres not stated) |  | -1.76% [at 11.6 µM] |
| COC1C(CO)OC(n2cnc3c(=O)[nH]cnc32)C1O (configuration not stated) | inactive |  |
| Cc1csc(NC(=O)c2ccc(COc3cccc(Cl)c3)o2)n1 | inactive |  |
| CC[C@@](C)(Nc1ccnc(-c2c[nH]c3ncccc23)n1)C(=O)NCC(F)(F)F | inactive |  |

System: Tov112D
Assay: as above
Settings: Gynecologic cancer cell panel viability, ATPlite luminescence, 48 h; series mostly up to 57.5 µM
Method in brief: as §1

| Structure (SMILES) | Potency | activity change, negative = cytotoxicity |
| --- | --- | --- |
| COc1ccc(-c2nc(-c3ccc(-c4cccc(Cl)c4)o3)[nH]c2-c2ccc(OC)cc2)cc1 | inactive |  |
| CC(=O)c1c(O)cc(O[C@@H]2O[C@H](CO)[C@@H](O)[C@H](O)[C@H]2O)cc1O | inactive |  |
| C=C1C(O)C(O)C2(CC3C(C)=CCC4C(C)(CO)CCCC34C)OC2C1O (configuration not stated) | inactive |  |
| O=C1NC(Cc2c[nH]c3ccccc23)C(=O)NC1Cc1c[nH]c2ccccc12 (configuration not stated) | inactive |  |
| CC1CCC2(C=O)C(CO)=CCCC2C1(C)CC(=O)O (configuration not stated) | inactive |  |
| COc1cc(C)c(C(=O)O[C@H]2[C@@H](OC(C)=O)[C@H](n3ccc(=O)[nH]c3=O)O[C@@H]2CO)c(OC)c1 | inactive |  |
| COC(=O)C1=CO[C@@H](O[C@@H]2O[C@H](CO)[C@@H](O)[C@H](O)[C@H]2O)[C@@H]2[C@@](C)(O)[C@@H](OC(=O)/C=C/c3ccc(O)cc3)C[C@]12O | inactive |  |
| C[C@@H]([C@@H](O)c1ccc(O)cc1)N1CCC(O)(c2ccccc2)CC1 | inactive |  |
| N#C[C@@H]1C[C@H](F)CN1C(=O)CNC1[C@H]2CN(C(=O)c3ccc(F)cc3)C[C@@H]12 (some centres not stated) | inactive |  |
| C=C1CCC2C(C)(C(=O)OC)CCCC2(C)C1CCC(C)CC(=O)O (configuration not stated) | inactive |  |
| C[C@@H]1C(=O)O[C@H]2C[C@]34[C@H]5C[C@@H](C(C)(C)C)[C@]36[C@@H](OC(=O)[C@H]6O)O[C@]4(C(=O)O5)[C@]21O | inactive |  |
| COC(=O)C1=COC(O[C@@H]2O[C@H](CO)[C@@H](O)[C@H](O)[C@H]2O)[C@H]2[C@@H]1[C@H](OC(=O)CCc1ccc(O)cc1)C[C@]2(C)O (some centres not stated) | inactive |  |
| CC(=O)OC[C@H]1O[C@H](O[C@]2(CO)O[C@H](CO)[C@@H](OC(=O)/C=C/c3ccccc3)[C@@H]2O)[C@H](O)[C@@H](O)[C@@H]1O | inactive |  |
| C=C(C)C1CC[C@]2(C(=O)O)CC[C@]3(C(=O)O)[C@H](CCC4[C@@]5(C)CC[C@H](O)C(C)(C)C5CC[C@]43C)C12 (some centres not stated) | inactive |  |
| COc1cc(/C=C/C(=O)O[C@H]2[C@H](O)[C@@H](CO)O[C@@]2(CO)O[C@H]2O[C@H](CO)[C@@H](O)[C@H](O)[C@H]2O)ccc1O | inactive |  |
| CC1(C(=O)O)CCCC2(C)C3CCC4CC3(CCC12)CC4=O (configuration not stated) | inactive |  |
| C/C=C/C(O)C1OC(=O)CC1Nc1ccc(C(=O)O)cc1 (configuration not stated) | inactive |  |
| C=C(CO[C@@H]1O[C@H](CO[C@@H]2OC[C@](O)(CO)[C@H]2O)[C@@H](O)[C@H](O)[C@H]1O)C1Cc2cc(C(C)=O)ccc2O1 (some centres not stated) | inactive |  |
| COc1ccc([C@@]2(O)c3c(ccc4c3OC(C)(CCC=C(C)C)C=C4)NC(=O)[C@@H]2OC)cc1 (some centres not stated) | inactive |  |
| C=C1C[C@]23C[C@H]1[C@@H](O)C[C@H]2[C@@]12C=C[C@H](O)[C@@](C)(C(=O)O1)[C@H]2[C@@H]3C(=O)O | inactive |  |

| Structure (SMILES) | Potency | activity change, negative = cytotoxicity |
| --- | --- | --- |
| C=C1C(=O)O[C@@H]2C[C@H](C)[C@@]3(O)C=C(C(C)=O)[C@]4(CC3C[C@H]12)C(=O)O[C@H]1C[C@@H](C)C(CCC(C)=O)=CC[C@H]14 (some centres not stated) | inactive |  |
| CCC(C)C(=O)OC1CC(C)C=C2C=CC(C)C(CCC(O)CC(O)CC(=O)O)C21 (configuration not stated) | inactive |  |
| OC[C@H]1O[C@@H](OCCc2ccccc2)[C@H](O[C@@H]2OC[C@](O)(CO)[C@H]2O)[C@@H](O)[C@@H]1O | inactive |  |
| CC1=C(C(=O)O)/C(=C\CO[C@@H]2O[C@H](CO)[C@@H](O)[C@H](O)[C@H]2O)C(OC(=O)/C=C\c2ccc(O)cc2)C1 (some centres not stated) | inactive |  |
| CC1(C)CCCC2(C)C1C(O)C=C(CO)C2(O)CO (configuration not stated) | inactive |  |
| C/C=C(\C)C(=O)OCC1OC(OC2OC(COC(=O)/C(C)=C/C)C(OC3OC(CO)C(OC(=O)/C(C)=C/C)C(OC(=O)/C(C)=C/C)C3O)C(O)C2O)C(O)C(O)C1OC1OC(CO)C(OC(=O)/C(C)=C/C)C(OC(=O)/C(C)=C/C)C1O (configuration not stated) |  | -1.35% [at 11.6 µM] |
| COc1c2c(c(C)c3c1C(=O)OC3)O[C@@]1(C)CCC3(C(C)(C)O)OC(=O)CC[C@]3(C)[C@H]1C2 (some centres not stated) | inactive |  |
| COc1ccc(C[C@H](N)C(=O)N[C@@H]2[C@H](O)[C@H](n3cnc4c(N(C)C)ncnc43)O[C@@H]2CO)cc1 | 1780 nM (active) |  |
| OC1CCC(Nc2ncc3nc(Nc4c(F)cc(F)cc4F)n([C@H]4CCOC4)c3n2)CC1 (some centres not stated) | inactive |  |
| Cn1cc(-c2ccc3nnc(Sc4ccc5nn(C)cc5c4)n3n2)cn1 | inactive |  |
| COc1cc(N)c(Cl)cc1C(=O)NC[C@@H]1CCN2CCC[C@@H]12 | inactive |  |
| CC1(C)CCCC2(C)C1CC=C1C(=O)OC(O)C12O (configuration not stated) | inactive |  |
| CCOc1ccc(S(=O)(=O)n2c(C)nc3ccccc32)cc1 | inactive |  |
| CC(C)[C@H]1CC[C@@]2(O)COC(=O)[C@H]2[C@@H]1/C=C(\CO)C(=O)O | inactive |  |
| CC(O)CO[C@@H]1O[C@H](CO)[C@@H](O)[C@H](O)[C@H]1O (some centres not stated) | inactive |  |
| CC1(C=O)CC[C@]2(C(=O)O[C@@H]3O[C@H](CO)[C@@H](O)[C@H](O)[C@H]3O)CC[C@]3(C)C(=CCC4[C@@]5(C)C[C@H](O)[C@H](O[C@@H]6OC[C@@H](O)[C@H](O)[C@H]6O)[C@@](C)(CO)C5CC[C@]43C)C2C1 (some centres not stated) |  | -0.249% [at 11.6 µM] |
| COC1C(CO)OC(n2cnc3c(=O)[nH]cnc32)C1O (configuration not stated) | inactive |  |
| Cc1csc(NC(=O)c2ccc(COc3cccc(Cl)c3)o2)n1 | inactive |  |
| CC[C@@](C)(Nc1ccnc(-c2c[nH]c3ncccc23)n1)C(=O)NCC(F)(F)F | inactive |  |
